# Assay results reported in the supplement of paper PMC10338343.
# ± gives the standard deviation. Over roughly 8,200 sequences, “pre-steady-state target cleavage rate” has its median near 0.024; the highest 2% begin near 1.3. What follows is part of a selection rich in the highest values, with near analogues and random picks from the rest.
# System: MIWI (PIWIL1) piRISC loaded with L1MC piRNA (30 nt)
# Experiment: pre-steady-state target cleavage rate (min^-1); MIWI and MILI are mouse PIWI proteins and EfPiwi is from a freshwater sponge; tags in brackets are library labels; higher = faster piRNA-guided slicing of the target
# Conditions: guide: L1MC piRNA 5'p-UAACUAAAUACUAUGCAAGCUGUAGGUCCU
# Summary of the method: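 A transcribed, DNA-blocked target RNA library (0.1 nM) and 1 nM active affinity-purified piRISC bearing one synthetic guide were incubated in HEPES–potassium acetate buffer at 33 °C for 0–8 or 0–960 min, either with or without 500 nM GTSF1 partner protein. Uncleaved targets were sequenced, normalised to depth and to weakly complementary targets, and pooled over three trials, with k3 capped at 0.0001 min^-1. The pre-steady-state cleavage rate was derived with a burst-and-steady-state fit.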
# [1] = auxiliary factor: 500 nM mouse GTSF1
# [2] = auxiliary factor: none (no GTSF1)
Sequence,pre-steady-state target cleavage rate [1],pre-steady-state target cleavage rate [2]
AGGACCUACAGCUUGCAUAGUAUUUUAGUUA,1.08 ± 0.058,0.056 ± 0.014
UCCUGGUAUAGCUUGCAUAGUAUUUAGUUA,1.02 ± 0.043,0.0597 ± 0.012
AGCACCUACAGCUUGGAUAGUAUUUAGUUA,0.99 ± 0.049,0.0433 ± 0.0065
UGGACCUACAGGUUGGAUAGUAUUUAGUUA,1.33 ± 0.091,0.0484 ± 0.0079
UGCACCUACAGCAUGCAUAGUAUUUAGUUA,0.998 ± 0.092,0.0271 ± 0.0047
UCCUGCUACAGCUUCCAUAGAAUUUAGUUA,0.0338 ± 0.013,
UCCUGGAACAGCUUCCAUAGUAUUUAGAAA,0.00998 ± 0.0048,
UCCUGGAAGAGCUUGCUUAGUAUUUAGUUA,0.761 ± 0.051,0.0227 ± 0.0089
UGGACCUACACGUUGCAUAGUAUUUAGUAA,0.575 ± 0.039,0.00987 ± 0.0024
UGGACCAACAGCUUGCAUAGUAUUUAGAUA,0.428 ± 0.022,0.0582 ± 0.014
UCGACCUCCAGCUUGCAUAGUAUUUAGUUA,1.17 ± 0.06,0.0635 ± 0.0099
UGGACCUACAGCUUGCGUAGUAUUUAGUUA,1.79 ± 0.11,0.0538 ± 0.01
UCGACCAACAGCUUGCAAAGUAUUUAGUUA,1.29 ± 0.043,0.0448 ± 0.01
UCCUCCUACAGCAUGGAUAGUAUUUAGUUA,1.38 ± 0.067,0.0219 ± 0.0037
UGGACUCUACAGCUUGCAUAGUAUUUAGUUA,1.4 ± 0.066,0.0856 ± 0.017
UCCUGGUACAGCUUGCAUAGUAGUUAGUUA,0.433 ± 0.051,0.0224 ± 0.0045
AGGACCUACAGCUUGCAAAGUAUAUAGUUA,0.667 ± 0.049,0.0238 ± 0.0054
UCGACUCUACAGCUUGCAUAGUAUUUAGUUA,1.48 ± 0.06,0.0579 ± 0.0096
UCCUGCUACAGCUUGGUUAGUAUUUACAAA,0.0104 ± 0.0047,
ACGACCUUCAGCUUGCAUAGUAUUUAGUUA,1.45 ± 0.042,0.0921 ± 0.015
AGGACCUACAGCAUGCAUAGUAUUUAGAAA,0.577 ± 0.059,0.00715 ± 0.0031
UCCUGCUACAGCUUGCAUAGAAUUUACAAA,0.309 ± 0.065,

Sequence,pre-steady-state target cleavage rate [1],pre-steady-state target cleavage rate [2]
AGGAGCUUCAGCUUGCAUAGUAUUUAGUUA,1.48 ± 0.047,0.0864 ± 0.015
UGGACCUACAGCUUGCAAAGUAUUUAGUAA,1.13 ± 0.074,0.0219 ± 0.006
UCGACCUACAGCUUGCAUAGUAUUAGUUA,0.346 ± 0.053,
UCCUGGAUCAGCUUGCAUACUAUUAAGUUA,0.101 ± 0.015,0.00664 ± 0.0024
UCCUGGAUGAGCUUGCAUAGUAUAUUGUUA,0.165 ± 0.021,0.0157 ± 0.004
AGGACCAACAGCAUGCAUAGUAUUUAGUUA,1.39 ± 0.048,0.0703 ± 0.016
UCCACCCUACAGCUUGCAUAGUAUUUAGUUA,0.831 ± 0.055,0.0575 ± 0.012
UCCUCCUACAGCUUGCAUAGUAUAUUGUUA,0.368 ± 0.033,0.0145 ± 0.0039
UCCUGGAUCAGCUUGCAUAGUAUUUAGCUA,0.0164 ± 0.0052,0.00651 ± 0.0022
UCCUCCAACAGCUUGCAUAGUAUUUACUUA,0.267 ± 0.026,0.0243 ± 0.0038
AGGUCCUACAGCUUGCAUAGUAUUUACAAA,0.428 ± 0.076,0.00841 ± 0.003
AGGACUACAGCUUGCAUAGUAUUUAGUUA,1.24 ± 0.066,0.0945 ± 0.016
UCCUGGCACAGCUUGCAUAGUAUUUAGUUA,0.456 ± 0.081,0.0452 ± 0.011
UCCUGGUUGUGCUUGCAUAGUAUUUAGUUA,0.584 ± 0.032,0.0455 ± 0.0097
UGGACGCUACAGCUUGCAUAGUAUUUAGUUA,1.15 ± 0.076,0.0759 ± 0.013
UCGACCUACAGCUUGCAUAGUAUAUUAGUUA,1.25 ± 0.049,0.0248 ± 0.0063
UCCUGGUACAGCUUGCAUAGUUUUUAGAUA,0.136 ± 0.043,0.00988 ± 0.0027
AGGUCCUACAGCUUGCAUAGUAUUUAGUAA,0.77 ± 0.055,0.0647 ± 0.012
UCCACCUACAGCUUGCAUAGUAUUUAGGUA,0.3 ± 0.054,0.00404 ± 0.0029
AGGACCUACAGCUUGAUAGUAUUUAGUUA,1.21 ± 0.082,0.0133 ± 0.0041
UCGACCUACAGUCUUGCAUAGUAUUUAGUUA,1.16 ± 0.063,0.0611 ± 0.012
UGGACCUACAGCUUGCAUAGUAUUAUAGUUA,1.24 ± 0.062,0.052 ± 0.011

Sequence,pre-steady-state target cleavage rate [1],pre-steady-state target cleavage rate [2]
AGGACCUACAGCUAGCAUAGUAUUUACAAA,0.474 ± 0.071,
UCCUGGUACAGCUUGCAUAGUUAUUAGUAA,0.0627 ± 0.017,0.00413 ± 0.0036
UCCUGGAUGAGCUUGCAAAGUAUUUUGUUA,0.267 ± 0.029,0.0136 ± 0.0037
UCGUCCUAGAGCUUGCAUAGUAUUUAGUUA,0.957 ± 0.041,0.0436 ± 0.0072
UCCUGGAACAGCUUGCAAAGUAAUUAGUUA,0.545 ± 0.038,0.0139 ± 0.0055
UCCUGGUACUCGUUGCAUAGUAUUUAGUAA,0.0165 ± 0.0088,
AGGUCCUACAGCUUGCAUAGUAUUAAGUUA,0.381 ± 0.034,0.054 ± 0.013
UCCUGGUACAGAUUGCAUAGUAUUUAGUUA,0.58 ± 0.071,0.0178 ± 0.0046
UGGAGCUACUGCUUGCAUAGUAUUUAGUUA,1.09 ± 0.055,0.0621 ± 0.0085
UCGACCUACAGCUUGCAUAGUAAUAAGUUA,0.444 ± 0.047,
UCGACCUACAGCAUGCAUUGUAUUUAGUUA,0.944 ± 0.04,0.0101 ± 0.0026
UCCAGCUACAGCUUGCUUAGUAUUUAGUUA,0.78 ± 0.039,0.0235 ± 0.004
UCCUGCAACAGGUUGCAUAGUAUUUAGUUA,1.11 ± 0.085,0.0208 ± 0.0052
UCCUGGAACAGCUUGCUUAGUAUUUAGUUA,1.14 ± 0.053,0.0404 ± 0.0098
UCGACCUACAGCUUGGAUAGUAUUUAGAUA,0.444 ± 0.05,0.0181 ± 0.0047
UCCUGCUACAGCUUGCAUAGUAUUUUCAUA,0.295 ± 0.055,
UGGACCUACAGCUCGCAUAGUAUUUAGUUA,1.54 ± 0.096,0.0604 ± 0.0083
UCCUCCUACAGCUUGUCAUAGUAUUUAGUUA,0.44 ± 0.046,
UGGACCUCACAGCUUGCAUAGUAUUUAGUUA,1.46 ± 0.084,0.0711 ± 0.014
AGGACCAACAGCUUCCAUAGUAUUUAGUUA,0.0962 ± 0.019,0.00538 ± 0.0017
